Shown is part of a subset that was picked to be rich in hits.
Pf Dd2 inh = qHTS Primary assay for Inhibitors of Plasmodium falciparum Dd2 growth in vitro. P. falciparum Dd2 growth, SYBR Green, 72 h. Potency, µM (top dose mostly 28.9 µM), for inactives: at the top dose activity, negative = inhibition, usual class: inhibitors. actives 4.3% (n = 120,000); active = well fitted inhibition curve with a large enough effect;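 also: plate controls were DMSO vehicle for no effect and reference drug for full effect; nearly all actives have a fitted effect of over 65% in size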
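Readout: SYBR Green fluorescence, 485 nm excitation, 535 nm emission, after ~16 h lysis at 37C. Before that, Dd2-infected red cells (2.5% hematocrit) grew 72 h with compound, 29 uM top final concentration.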
Starred values were filed as active, the others as inactive; i = inactive; [ ] = remark or other dose. Potency is read from the fitted curve at half-maximal effect.

SMILES	Pf Dd2 inh
Cc1ccsc1C(=O)N1CCCC(Cc2nc(C3CCOCC3)no2)C1 (stereo not drawn)	-6%
Cn1c(Cn2ccnc2)nnc1C1CCCN(C(=O)c2ccc(CO)o2)C1 (stereo not drawn)	2%
Cc1nc(C(C)C)sc1C(=O)N1C[C@@H](C)[C@](O)(C2CCC2)C1	0%
CC(C)CNC(=O)C1c2ccccc2C(=O)N(C2CCCC2)C12CCCC2 (stereo not drawn)	-26%
COc1ccc(CN2Cc3cc(NC(=O)c4c(F)cccc4F)ccc3OCC2=O)c(OC)c1	i
CCC1Oc2ccc(NC(=O)CC(C)(C)C)cc2CN(Cc2ccccc2F)C1=O (stereo not drawn)	-2%
O=C(Cc1cccc(Cl)c1)N1CCCC(c2nn(-c3ccccc3)c(=O)[nH]2)C1 (stereo not drawn)	i
COc1ccc(-c2nc(C3CC3)nc3c2CCN(Cc2ccc(C#N)cc2)CC3)cc1	7.9µM*
O=C1NC2(CCN(C(=O)c3ccc(C(F)(F)F)cc3)CC2)COc2ccccc21	1.1µM*
CCC(=O)N1CCc2cc(Br)cc(S(=O)(=O)CCC(=O)Nc3cccc(C)c3C)c21	-2%
COc1ccc(-c2nn(-c3ccccc3)cc2CN2CCN(C)CC2)c(F)c1	10µM*
CCOC(=O)c1ccccc1NC(=O)c1cc2ccc3cccnc3c2[nH]1	-14%
COc1ccc(-c2noc(-c3cccn3CC(=O)NCCc3ccccc3)n2)cc1F	0.25µM*
CC(=O)N1CCCC(c2nc(CCOCC3CC3)no2)C1 (stereo not drawn)	-10%
CCN(CC)C(=O)CN1C(=O)NC2(CCC(C)CC2)C1=O (stereo not drawn)	19%
Cc1cnc(C2CC2)n1CCNC(=O)C1CCN1C1CCCCC1 (stereo not drawn)	-1%
CCCNc1cc(N2CCC(CCC(=O)N3CCN(c4ccccc4F)CC3)CC2)ncn1	11µM*
O=C(O)c1ccccc1C(=O)N1Cc2[nH]cnc2C[C@H]1c1nc(-c2ccc(C(F)(F)F)cc2)no1	-22%
O=C(NCc1cccc2ccccc12)C1(c2ccc(Cl)cc2)CCOCC1	-2%
O=C(O)c1ccc(CN2CCC[C@H]2c2nc(-c3ccc(-n4ccnc4)nc3)no2)cc1	-12%[44.1 µM]
CCOC(=O)C1CCCN(S(=O)(=O)c2cc(Br)cc3c2N(C(C)=O)CC3)C1 (stereo not drawn)	21%
CC(C)Cn1nc2n(c1=O)CCN(S(=O)(=O)c1cccc3cccnc13)CC2	-18%
COc1ccc(Cl)cc1C(=O)N1CCCN(c2cc(-c3ccc(C)c(C)c3)[nH]n2)CC1	i
O=C(O)CCC(=O)N1Cc2ccccc2CC2(CCCN2Cc2cccnc2)C1 (stereo not drawn)	-7%
O=C1NCCCCCCN(Cc2ccncc2)[C@@H]2CN(S(=O)(=O)Cc3cccc(F)c3)CC[C@H]12	8.9µM*
SMILES	Pf Dd2 inh
Cn1ccnc1C(=O)N1CCc2nn(C)c(=O)n2CC1	51%
CCCNC(=O)N1CCCC(c2noc(COCC)n2)C1 (stereo not drawn)	33%
COCC(=O)Nc1ccc(-c2noc([C@@H]3CCCN3Cc3ncc[nH]3)n2)cn1	-23%[44.1 µM]
COc1ccc(NC2CCCN(C(=O)CCCS(N)(=O)=O)C2)cc1 (stereo not drawn)	-4%
COc1ccc2[nH]c3c(c2c1)CCN(C)C31CCN(C(=O)C2CCC2)CC1	i
COc1ccc(CCNC(=O)C2CC(=O)N(CCc3ccccc3)C2)cc1OC (stereo not drawn)	70%
Cc1cccc(C(=O)N2C(C(=O)NCC3CCCO3)COC23CCN(C(=O)C(C)(C)C)CC3)c1 (stereo not drawn)	5%
Cc1ncoc1C(=O)N1CCOc2ccc(CCC(N)=O)cc2C1	-6%
COC1CCCN(c2ncnc3c2CCN(C(=O)c2ccoc2)CC3)C1 (stereo not drawn)	-23%
C=CCC(=O)N1CCOC(CCCC(C)C)C1 (stereo not drawn)	-30%
O=C(Nc1nccs1)c1ccc2c(c1)OCCN(CCC(F)(F)F)C2	-7%[44.1 µM]
Cc1cc(C)cc(C(=O)N2CCCC(n3cc(-c4nc(C)no4)nn3)C2)c1 (stereo not drawn)	i
C[S+](=O)([O-])N1Cc2ccccc2OC2(CCN(C(=O)c3cccc4[nH]ccc34)CC2)C1	-29%
O=C(O)C1CNCCN(Cc2ccc(-c3nn[nH]n3)cc2)C1 (stereo not drawn)	-3%
COC[C@H]1CCCN1Cc1nc(C2(O)CCN(C)CC2)cs1	-18%[44.1 µM]
CCCOC(=O)c1c(NC(=O)c2nc3ncccn3n2)sc(C(=O)OCC)c1C	2.8µM*
COc1cccc(NC(=O)N(C)CC2CCOCC2)c1	-8%
CCCNc1ncnc2onc(C)c12	-4%
COc1ccccc1NC(=O)c1ccccc1NC(=O)c1ccccc1	-1%
COc1ccc(-c2cc(-c3ccncc3)cn3cncc23)cc1	10µM*
CCCN(CCC)CCCNC(=O)c1cc2c(-c3ccc(Cl)cc3)nn(C)c2s1	8.9µM*
COc1ccc(-n2nc(C(=O)N3CCN(c4ccccc4OC)CC3)c3c4ccccc4n(C)c3c2=O)cc1	73%
COc1ccc(-c2noc(-c3ccc(N4CCN(c5ccccc5)CC4)c([N+](=O)[O-])c3)n2)cc1	30%
CCNC(=O)N[C@@H]1C=C[C@@H](c2c(C)nn(-c3ccc(C(C)(C)C)cc3)c2C)C1	-5%[44.1 µM]
COC(=O)CN(C)Cc1cn(-c2ccc(C)cc2)nc1-c1cccc(C)c1	-12%
SMILES	Pf Dd2 inh
CC(C)c1ccc(C2c3c(-c4ccccc4O)n[nH]c3C(=O)N2Cc2ccncc2)cc1 (stereo not drawn)	13µM*
O=C(c1ccc2c(c1)OCO2)N1CCCN(c2cc(-c3ccc(Br)cc3)[nH]n2)CC1	i
COc1ccc(CN2C[C@@H](CO)[C@H](c3ccccn3)C2)cc1C	i
CCCc1ccc(S(=O)(=O)N2CCN(C3CCN(CCOC)C3=O)CC2)cc1 (stereo not drawn)	i
COCc1nc(C2CC(=O)N(C3CCCCC3)C2)no1 (stereo not drawn)	13%
CCCN1C(=O)C(CC(=O)N2CCCCCC2)Sc2ncccc21 (stereo not drawn)	-7%
COc1ccc(C(=O)N2CCCC(c3nc(-c4ccccc4)no3)CCNC(=O)CC2)c(OC)n1 (stereo not drawn)	11µM*
COc1cc(CNCCc2ccc(F)cc2)ccc1OCC(O)CN1CCSCC1 (stereo not drawn)	-18%
CN(Cc1ccco1)C(=O)c1cccc2c1CCN2C(=O)Nc1ccccc1	i
COc1ccc(CN2C(=O)[C@@H]3C[C@@H](O)CN3C3(CN(Cc4cccs4)C3)C2=O)cc1	i
Cc1nn(-c2ccc(C(C)C)cc2)c(C)c1[C@@H]1C=C[C@@H](NC(=O)NCc2ccccc2)C1	-30%[44.1 µM]
O=C1NCc2ccccc2CC12CCN(Cc1ccncc1Cl)C2 (stereo not drawn)	10%
O=C1NC(=NC2CCCC2)C2(CCN(Cc3cccnc3)CC2)N1c1cc(F)cc(F)c1	-68%
Cn1ccc2c(C(=O)NCc3cccnc3)nc(-c3cncnc3)cc21	25%[44.1 µM]
COc1ccc(NC(=O)c2ccc3c(c2)c(C)c(C)n3Cc2ccc(F)cc2)cc1	-17%
O=C(COc1ccccc1)NC1CCc2n[nH]c(=O)n2CC1 (stereo not drawn)	i
Cc1ccc([S+](=O)([O-])N2CCc3nc(C)nc(-c4ccc(Cl)cc4)c3CC2)cc1	13%
